Experimental findings from PubChem BioAssay AID1035475 (Broad Institute, 2014) are described below.

SMILES strings stand for the structures. Measured potencies and affinities stand elsewhere. Inconclusive results are not listed. Activity calls are given as the source filed them.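 The calls were made as follows: active = fluorescent signal drops by 40% or more, counted as a hit; inconclusive = no clear call, values can overlap the other calls; inactive = the rest, including any activity in the opposite direction.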

This assay can be described thus: inhibitors of fibronectin matrix deposition, dose response, AH1F cells, Alexa488-FN fluorescence, cherry-picks (AID 1035475).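 Also: AH1F fibroblasts incorporating labeled fibronectin into their extracellular matrix.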 As to conditions: AH1F fibroblasts, overnight; series mostly up to 35 µM.
Turning to `CCOc1ccccc1NC(=O)c1c(NC(=O)CCC(=O)O)sc2c1CCCCC2`, the result was inactive. As to `Cc1cccc(NC(=O)c2ccc(S(=O)(=O)N3CCCCC3)cc2)n1`, the molecule was classed as inactive. Consider `O=C(c1cccnc1)N1C[C@H]2[C@@H](c3ccccc31)[C@@H](CO)N2CC1CCCC1`, for which the result was inactive. In the case of `C[C@@H]1CN([C@H](C)CO)C(=O)c2cc(-c3ccccc3)cnc2O[C@@H]1CN(C)Cc1ccccc1` it was “inactive”.

Consider `C[C@H]1CN([C@@H](C)CO)C(=O)c2cc(NC(=O)C3CCCCC3)ccc2O[C@H]1CN(C)Cc1ccc(-c2ccccc2)cc1`, for which the molecule was classed as inactive. On to `CO[C@H]1CN(C)C(=O)c2cc(NC(=O)Nc3cc(Cl)cc(Cl)c3)ccc2OC[C@H](C)NC[C@@H]1C`, for which the molecule was classed as inactive. Regarding `C[C@@H]1CN([C@@H](C)CO)C(=O)c2cc(NC(=O)CCCN(C)C)ccc2O[C@H]1CN(C)Cc1ccc(-c2ccccc2)cc1`, the molecule was classed as inactive. In the case of `S=C(NCC1CCCO1)Nc1ccc(Cl)cc1Cl` (stereo not drawn) it was “inactive”; in that of `C[C@@H]1CN([C@@H](C)CO)C(=O)c2cc(-c3ccccc3)cnc2O[C@@H]1CN(C)C(=O)c1cccc(F)c1`, “inactive”. In the case of `COc1ccc(CN(C2CCCC2)S(=O)(=O)c2ccc(-n3cnnn3)cc2)cc1OC` it was “inactive”. Turning to `O=C(c1cccnc1)N1C[C@@H]2[C@H](c3ccccc31)[C@@H](CO)N2CC1CCCC1`, the call was inactive.

For the molecule `COc1ccccc1CC(=O)OC(C)C(=O)Nc1ccc(S(=O)(=O)N2CCCCC2)cc1` (stereo not drawn), the call was inactive. With `C[C@@H]1CN([C@@H](C)CO)C(=O)c2cc(NC(=O)CCCN(C)C)ccc2O[C@@H]1CN(C)Cc1ccc(-c2ccccc2)cc1`, the result was inactive.
